From PubChem
Only some compounds are listed: those with a hit (about 1.1% of all), similar ones and a draw of the others.
MOR-DOR ag-1 = OPRM1-OPRD1 heterodimerization agonism | P35372+P41143 | cells, luminescence | activation, % at 9.3 µM | 340,000 compounds, 0.3% hits | AID 504326
HTR5A inv ctr = counter-screen for OPRM1-OPRD1 inverse agonists: human HTR5A inverse agonism; 340,000 compounds, 0.083% hits; inhibition, % at 9.3 µM; P47898; AID 504634; HTR5A cell line, luminescence; in the data active = inhibition mostly above about 23%, no sharp cut-off; inactive = mostly below about 18%
Target sequence (P47898 whole entry, looked up): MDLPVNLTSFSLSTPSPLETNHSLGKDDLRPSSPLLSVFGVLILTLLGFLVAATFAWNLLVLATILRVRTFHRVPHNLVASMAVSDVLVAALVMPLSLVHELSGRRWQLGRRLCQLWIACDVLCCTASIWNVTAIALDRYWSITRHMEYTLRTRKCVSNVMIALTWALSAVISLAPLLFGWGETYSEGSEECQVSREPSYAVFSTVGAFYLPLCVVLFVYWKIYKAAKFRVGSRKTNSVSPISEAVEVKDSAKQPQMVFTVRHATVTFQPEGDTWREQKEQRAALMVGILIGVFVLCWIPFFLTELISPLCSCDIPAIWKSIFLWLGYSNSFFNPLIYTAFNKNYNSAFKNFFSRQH
HTR5A ag ctr = activates human HTR5A in OPRM1-OPRD1 agonist counter-screen; HTR5A agonist assay, luminescence, cell-based; 340,000 compounds, 0.61% hits; activation, % at 9.3 µM; AID 504692; P47898; in the data active = activation mostly above about 9.5%, no sharp cut-off; inactive = mostly below about 7.6%
OPRM1-OPRD1 inv = inverse agonists of human mu-delta opioid receptor heterodimerization | P35372+P41143 | cell-based MOR-DOR heterodimer luminescence, inverse agonism | inhibition, % at 9.3 µM | 340,000 compounds, 0.21% hits; in the data active = inhibition above about 22%, passing the limit was not always enough
MOR-DOR ag-2 = counter-screen for HTR5A agonists: OPRM1-OPRD1 heterodimerization agonism; shares compounds with HTR5A ag ctr; U2OS counter-screen cells, complementation luminescence, 3 h; activation, % at 9.3 µM; 800 compounds, 13% hits
HTR5A ag conf = HTR5A (human) agonism, confirmation; shares compounds with HTR5A ag ctr; 800 compounds, 17% hits; activation, % at 9.3 µM; AID 504915; HTR5A agonist cell assay, luminescence; in the data active = activation above about 17%
Numbers stand for hits; ! = not active in a repeat. Cut-off read from the data, not from the text of the source, unless noted: active = activation above about 18%; inactive = the rest.

What do the screens show for `Oc1c(C(c2cccs2)N2CCN(c3cccc(Cl)c3)CC2)sc2ncnn12` (stereo not given)?
MOR-DOR ag-1: inactive; HTR5A inv ctr: inactive; HTR5A ag ctr: 18; OPRM1-OPRD1 inv: inactive; MOR-DOR ag-2: inactive; HTR5A ag conf: inactive

How did COc1ccc(-c2csc(NC(=O)c3ccccc3NS(=O)(=O)c3ccc(F)c(F)c3)n2)cc1 do in these assays?
MOR-DOR ag-1: inactive; HTR5A inv ctr: inactive; HTR5A ag ctr: 15; OPRM1-OPRD1 inv: inactive; MOR-DOR ag-2: 24; HTR5A ag conf: inactive

What do the screens show for `COc1ccc(CCNS(=O)(=O)c2ccc(OC)c(OC)c2)cc1OC`?
MOR-DOR ag-1: inactive; HTR5A inv ctr: inactive; HTR5A ag ctr: 17; OPRM1-OPRD1 inv: inactive; MOR-DOR ag-2: inactive; HTR5A ag conf: inactive

Results for O=C(Cn1c(=O)n(CC(=O)N2CCCCC2)c(=O)c2sccc21)NCc1ccccc1 ?
MOR-DOR ag-1: inactive; HTR5A inv ctr: inactive; HTR5A ag ctr: inactive; OPRM1-OPRD1 inv: inactive

What do the screens show for `CN(C)C(=O)c1ccc(NC(=O)COc2cccc3c2OC(C)(C)C3)cc1`?
MOR-DOR ag-1: inactive; HTR5A inv ctr: inactive; HTR5A ag ctr: 28; OPRM1-OPRD1 inv: inactive; MOR-DOR ag-2: inactive; HTR5A ag conf: 38

How did O=c1[nH]c(C2CCN(S(=O)(=O)c3ccccc3C(F)(F)F)CC2)nc2c1nnn2Cc1ccccc1 do in these assays?
MOR-DOR ag-1: inactive; HTR5A inv ctr: inactive; HTR5A ag ctr: 15.7; OPRM1-OPRD1 inv: inactive; MOR-DOR ag-2: inactive; HTR5A ag conf: inactive

Results for Cc1cc[n+](Cc2ccccc2)c(N)c1 ?
MOR-DOR ag-1: inactive; HTR5A inv ctr: inactive; HTR5A ag ctr: 14.4; OPRM1-OPRD1 inv: inactive; MOR-DOR ag-2: 54.9; HTR5A ag conf: inactive

What do the screens show for `COc1ccc(-c2[nH]ncc2/C=N\NC(=O)c2cccs2)cc1OC`?
MOR-DOR ag-1: inactive; HTR5A inv ctr: inactive; HTR5A ag ctr: inactive; OPRM1-OPRD1 inv: inactive

What do the screens show for `CSc1cc(-c2ccc(Cl)cc2)[nH]c(=O)c1C#N`?
MOR-DOR ag-1: inactive; HTR5A inv ctr: inactive; HTR5A ag ctr: 17; OPRM1-OPRD1 inv: inactive; MOR-DOR ag-2: inactive; HTR5A ag conf: inactive

How did O=C(N/N=C/c1cc([N+](=O)[O-])ccc1Cl)c1cc(-c2ccccc2)nc2ccccc12 do in these assays?
MOR-DOR ag-1: inactive; HTR5A inv ctr: inactive; HTR5A ag ctr: 15.9; OPRM1-OPRD1 inv: inactive; MOR-DOR ag-2: inactive; HTR5A ag conf: inactive

What do the screens show for `CC(=O)Nc1ccc2nc(NC(=O)c3cccnc3)sc2c1`?
MOR-DOR ag-1: inactive; HTR5A inv ctr: inactive; HTR5A ag ctr: 14.8; OPRM1-OPRD1 inv: inactive; MOR-DOR ag-2: inactive; HTR5A ag conf: 51.1

How did COc1ccc(C(=O)NC(=O)CSc2n[nH]c(N)n2)cc1 do in these assays?
MOR-DOR ag-1: inactive; HTR5A inv ctr: inactive; HTR5A ag ctr: inactive; OPRM1-OPRD1 inv: inactive

How did Nc1cc2c3ccccc3ccc2c2ccccc12 do in these assays?
MOR-DOR ag-1: inactive; HTR5A inv ctr: inactive; HTR5A ag ctr: inactive; OPRM1-OPRD1 inv: inactive

How did O=C(CCC(=O)OCC(=O)c1ccc(Br)cc1)NC1CCCCC1 do in these assays?
MOR-DOR ag-1: inactive; HTR5A inv ctr: inactive; HTR5A ag ctr: inactive; OPRM1-OPRD1 inv: inactive

What do the screens show for `COc1ccccc1N(CC(=O)Nc1cc(S(=O)(=O)N(C)C)ccc1C)S(=O)(=O)c1cccs1`?
MOR-DOR ag-1: inactive; HTR5A inv ctr: inactive; HTR5A ag ctr: inactive; OPRM1-OPRD1 inv: inactive

Results for O=C(CSc1ccccc1)NCC1(N2CCCCC2)CCCCC1 ?
MOR-DOR ag-1: inactive; HTR5A inv ctr: inactive; HTR5A ag ctr: 17; OPRM1-OPRD1 inv: inactive; MOR-DOR ag-2: 23; HTR5A ag conf: inactive

What do the screens show for `COc1cccc2sc(N3CCN(C(=O)c4ccco4)CC3)nc12`?
MOR-DOR ag-1: inactive; HTR5A inv ctr: inactive; HTR5A ag ctr: 18.7; OPRM1-OPRD1 inv: inactive; MOR-DOR ag-2: 18.9; HTR5A ag conf: inactive

How did Cc1ccc(C(=O)CCC(=O)OCC(=O)N(C)c2c(N)n(Cc3ccccc3)c(=O)[nH]c2=O)cc1 do in these assays?
MOR-DOR ag-1: inactive; HTR5A inv ctr: inactive; HTR5A ag ctr: inactive; OPRM1-OPRD1 inv: inactive

What do the screens show for `COc1ccc(/C=N/NC(=O)CNS(=O)(=O)c2ccccc2)cc1`?
MOR-DOR ag-1: inactive; HTR5A inv ctr: inactive; HTR5A ag ctr: 20.5; OPRM1-OPRD1 inv: inactive; MOR-DOR ag-2: inactive; HTR5A ag conf: inactive

How did Cc1cc(CNC(=O)COc2ccccc2)c2ccccc2n1 do in these assays?
MOR-DOR ag-1: inactive; HTR5A inv ctr: inactive; HTR5A ag ctr: inactive; OPRM1-OPRD1 inv: inactive

Results for Nc1ccc2cccc(O)c2c1 ?
MOR-DOR ag-1: inactive; HTR5A inv ctr: inactive; HTR5A ag ctr: inactive; OPRM1-OPRD1 inv: inactive

Results for CC1(OC(=O)CCc2ccccc2)C(=O)C=C2C=C(c3ccc(C#N)cc3)N(CCc3c[nH]c4ccccc34)C=C2C1=O (stereo not given) ?
MOR-DOR ag-1: inactive; HTR5A inv ctr: inactive; HTR5A ag ctr: 20.0; OPRM1-OPRD1 inv: inactive; MOR-DOR ag-2: inactive; HTR5A ag conf: inactive

How did O=C1c2cccc3c(O)ccc(c23)C(=O)N1Cc1ccccc1 do in these assays?
MOR-DOR ag-1: inactive; HTR5A inv ctr: inactive; HTR5A ag ctr: 17.0; OPRM1-OPRD1 inv: inactive; MOR-DOR ag-2: 19.8; HTR5A ag conf: inactive

Results for Nc1nc(-c2cc(O)ccc2[N+](=O)[O-])cc(-c2ccccc2)c1[N+](=O)[O-] ?
MOR-DOR ag-1: inactive; HTR5A inv ctr: inactive; HTR5A ag ctr: inactive; OPRM1-OPRD1 inv: inactive

How did O=C(COC(=O)CNC(=O)c1sc2ccccc2c1Cl)NC1CCS(=O)(=O)C1 (stereo not given) do in these assays?
MOR-DOR ag-1: inactive; HTR5A inv ctr: inactive; HTR5A ag ctr: inactive; OPRM1-OPRD1 inv: inactive

How did COc1ccccc1CNC(=O)C1Cc2cc(S(=O)(=O)N3CCCCC3)ccc2N1C(C)=O (stereo not given) do in these assays?
MOR-DOR ag-1: inactive; HTR5A inv ctr: inactive; HTR5A ag ctr: inactive; OPRM1-OPRD1 inv: inactive

What do the screens show for `O=C1N(c2ccccc2C(F)(F)F)O[C@@]1(c1ccccc1)C1CCCC1`?
MOR-DOR ag-1: inactive; HTR5A inv ctr: inactive; HTR5A ag ctr: 29.0; OPRM1-OPRD1 inv: inactive; MOR-DOR ag-2: inactive; HTR5A ag conf: inactive

What do the screens show for `CCN(CC)CCNC(=O)/C(=C/c1cn(C)c2ccccc12)NC(=O)c1ccc(OC)c(OC)c1`?
MOR-DOR ag-1: inactive; HTR5A inv ctr: inactive; HTR5A ag ctr: inactive; OPRM1-OPRD1 inv: inactive

Results for CC(=O)NCCc1nc2cc(NC(=O)c3ccc([N+](=O)[O-])cc3)ccc2n1C ?
MOR-DOR ag-1: inactive; HTR5A inv ctr: inactive; HTR5A ag ctr: inactive; OPRM1-OPRD1 inv: inactive

What do the screens show for `CC(C)(C)c1ccc(Oc2ccc(NC(=O)c3ccco3)cn2)cc1`?
MOR-DOR ag-1: inactive; HTR5A inv ctr: inactive; HTR5A ag ctr: 16; OPRM1-OPRD1 inv: inactive; MOR-DOR ag-2: 28; HTR5A ag conf: inactive

How did COc1ccc(S(=O)(=O)N2CCOCC2)cc1NC(=O)c1cc2ccccc2o1 do in these assays?
MOR-DOR ag-1: inactive; HTR5A inv ctr: inactive; HTR5A ag ctr: inactive; OPRM1-OPRD1 inv: inactive

What do the screens show for `Cc1cccc(C(=O)OCC(=O)NCCN2C(=O)CSC2=O)c1[N+](=O)[O-]`?
MOR-DOR ag-1: inactive; HTR5A inv ctr: inactive; HTR5A ag ctr: inactive; OPRM1-OPRD1 inv: inactive
